# Laboratory results reported in publication PMC5540273 (PLoS ONE, 2017).
# How the values were obtained:
# Conditions in all cases: concentration: 1 μM, replicates: in singlicate; n = 1
# DCAMKL2 = test system: T1, DCAMKL2
# T1 construct: gene DCLK2
# DCAMKL3 = test system: T2, DCAMKL3
# T2 construct: gene DCLK3
# DDR1 = test system: DDR1
# DDR2 = test system: DDR2
# DLK = test system: T3, DLK
# T3 construct: gene MAP3K12
# DMPK2 = test system: T4, DMPK2
# T4 construct: gene CDC42BPG
# DMPK = test system: DMPK
# DRAK1 = test system: T5, DRAK1
# T5 construct: gene STK17A
# DRAK2 = test system: T6, DRAK2
# T6 construct: gene STK17B
# DYRK1A = test system: DYRK1A
# DYRK1B = test system: DYRK1B
# DYRK2 = test system: DYRK2
# EGFR = test system: EGFR
# EIF2AK1 = test system: EIF2AK1
# EPHA1 = test system: EPHA1
# EPHA2 = test system: EPHA2
# EPHA3 = test system: EPHA3
# EPHA4 = test system: EPHA4
# EPHA5 = test system: EPHA5
# EPHA6 = test system: EPHA6
# 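Further: KINOMEscan kinase panel screen.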
Structure (SMILES),%Inh (DCAMKL2),%Inh (DCAMKL3),%Inh (DDR1),%Inh (DDR2),%Inh (DLK),%Inh (DMPK2),%Inh (DMPK),%Inh (DRAK1),%Inh (DRAK2),%Inh (DYRK1A),%Inh (DYRK1B),%Inh (DYRK2),%Inh (EGFR),%Inh (EIF2AK1),%Inh (EPHA1),%Inh (EPHA2),%Inh (EPHA3),%Inh (EPHA4),%Inh (EPHA5),%Inh (EPHA6)
O=C(NC1CCN(c2ccnc(Nc3ccc(F)cc3)n2)C1)c1cc2ccccc2s1 (stereo not shown) [GSK1379716],9%,7%,0%,32%,32%,0%,0%,7%,0%,7%,14%,0%,22%,0%,9%,17%,0%,16%,2%,10%
Oc1cc(Nc2ccnc3cc(I)ccc23)ccc1F [GW552771],0%,0%,14%,19%,32%,0%,0%,0%,6%,36%,0%,8%,32%,0%,94.8%,34%,48%,29%,0%,29%
Cc1ccc(F)c(C(=O)Nc2cccc(-c3nn4ccccc4c3-c3ccnc(Nc4cccc(F)c4)n3)c2)c1F [GSK361061],13%,70%,100%,87%,7%,85%,13%,0%,0%,11%,0%,5%,99.1%,9%,32%,26%,25%,20%,1%,32%
Cc1ccc(C(=O)Nc2ccc(Nc3ccnc4cc(-c5nccs5)ccc34)cc2O)cc1.Cl [GW494702],0%,0%,22%,46%,69%,0%,0%,5%,0%,3%,0%,0%,45%,6%,8%,15%,0%,9%,0%,15%
Fc1ccc(-c2ncn(C3CCNCC3)c2-c2ccnc(Oc3ccc(-c4ccccc4)cc3)n2)cc1 [SB-245391],3%,18%,2%,10%,7%,86%,5%,0%,15%,0%,25%,36%,3%,12%,19%,0%,0%,19%,9%,17%
